According to PubChem BioAssay (NCI):
This is part of a sample that, as a whole, favours compounds with a hit. Of some 79,000 tested, about 15% had one in any assay. A number with no mark means an inactive call. The source made the active and inactive calls. No stated cut-off is given here; in the data, active means growth inhibition above about 70%; inactive means the rest.

What was measured:
[1] = NCI Yeast Anticancer Drug Screen. Data for the rad50 strain (AID 155);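 further: 0% = growth of vehicle-only cultures of the same strain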; details: S. cerevisiae rad50 strain growth inhibition; at 50.0 µM; hits give high values
Procedure, shortened: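 Compounds were tested on a yeast strain with an engineered DNA damage repair alteration; the reported value is growth inhibition normalised to vehicle treatment.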

[2] = NCI Yeast Anticancer Drug Screen. Data for the mec2-1 strain (AID 157); details: S. cerevisiae mec2-1 strain, at 50.0 µM, hits give high values
Procedure, shortened: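 Strain: mec2-1 (DNA repair/cell cycle alteration). Compound exposure, then growth measured; inhibition expressed relative to vehicle.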

[3] = NCI Yeast Anticancer Drug Screen. Data for the sgs1 mgt1 strain (AID 161);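 further: 0% = growth of cultures given vehicle only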; details: S. cerevisiae sgs1 mgt1 strain, at 50.0 µM, hits give high values
Procedure, shortened: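 Read-out: growth inhibition vs vehicle controls. Cells: mutant yeast strain deficient in DNA damage repair.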

[4] = NCI Yeast Anticancer Drug Screen. Data for the cln2 rad14 strain (AID 165);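 further: 0% = growth equal to vehicle treated cultures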; details: S. cerevisiae cln2 rad14 strain, at 50.0 µM, hits give high values
Procedure, shortened: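 Compounds are applied to the cln2 rad14 yeast strain, and growth is then compared with that of vehicle-treated cultures to give inhibition.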

[5] = NCI Yeast Anticancer Drug Screen. Data for the bub3 strain (AID 167); details: S. cerevisiae bub3 mutant strain, at 50.0 µM, hits give high values
Procedure, shortened: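 Growth of a checkpoint-deficient yeast mutant is measured after compound exposure. Values represent inhibition relative to vehicle.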

[6] = NCI Yeast Anticancer Drug Screen. Data for the mlh1 rad18 strain (AID 175); details: S. cerevisiae mlh1 rad18 strain growth inhibition; at 50.0 µM; hits give high values
Procedure, shortened: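 Read-out is yeast growth inhibition, calculated against vehicle-only controls. The compound was applied to a strain engineered with DNA damage repair alterations.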

SMILES	growth inhibition [1] [%]	growth inhibition [2] [%]	growth inhibition [3]	growth inhibition [4] [%]	growth inhibition [5] [%]	growth inhibition [6] [%]
COc1cccc[n+]1C	10.2	3.45	-2.15%	8.3	5.4	7.45
CC1CN=C(c2c(O)ccc3ccccc23)S1 (stereo not given)	42.9	31.5	79.8% (active)	26.8	34.4	61.3
CCOC(=O)c1[nH]c2ccsc2c1C[N+]1(C)CCCCC1	38.1	5.8	36.9%	-3.7	-0.85	16.3
c1ccc(-c2ccc3c4ccccc4ccn23)cc1	9.2	-4.1	8.9%	17.7	12.7	23.9
CC1=C(O[Si](C(C)C)(C(C)C)C(C)C)C2CC1[C@@H]1C(=O)N(c3ccccc3)C(=O)[C@H]21 (stereo not given in full)	-1.45	-10.8	-7.15%	5.5	-15.6	-15.1
COc1ccc(C(O)C2CC(=O)NN=C2C)cc1OC (stereo not given)	8.05	-0.85	-3.3%	6.7	8.7	-1.7
C[C@]12C(=O)OC[C@H](c3ccccc3)N1C(=O)N(Cc1ccccc1)[C@@H]2CO	-27.8	-26.1	-17.6%	1.6	17.1	-9.5
O=C(CCCN1CCC2(CC1)NC(=O)c1ccccc1O2)c1ccc(F)cc1	23.6	10.6	55.5%	48.9	36.8	21.7
COc1ccc(N(C)C(=S)c2ccccc2)cc1	-49.5	-11.7	-15.4%	-37.5	0.45	-10.9
CC(=O)OCC1Cn2c(c(-c3ccccc3)c(=O)[nH]c2=S)O1 (stereo not given)	-9.15	14.5	5.95%	-1.95	-6.35	8.25
c1ccc2cc3c(cc2c1)oc1cc2ccccc2cc13	-14.1	-9.05	-4.8%	-6.1	-5.7	-10
CN1C(c2ccccc2)=C(C#N)C(=O)CC(c2cccs2)N1C (stereo not given)	-8	7.45	33.6%	-1.5	8.15	8.25
Cn1c(-c2ccc(Br)cc2)cc2[nH]c(=S)nc(N)c2c1=O	-16.8	-23.9	-14%	-12.3	-7.75	2.5
O=C(c1ccccc1)C(O)(c1ccccc1)C(c1ccccc1)c1ccccc1 (stereo not given)	5.8	18.6	16.9%	13	6.75	8.05
O=C(O)c1cocc1C(=O)O	3.2	-3.4	-13.6%	-14.8	-2.65	-3.95
COC(=O)CCC(=O)c1ccc(OC)cc1	4.7	-6.5	3.35%	-0.95	10.2	2.45
C[C@@H](C1CC[C@H]2[C@@H]3[C@@H]4O[C@@H]4[C@@]4(O)CC=CC(=O)[C@]4(C)[C@H]3C[C@H](O)[C@]12C)[C@H]1C[C@]2(C)O[C@]2(C)C(=O)O1 (stereo not given in full)	1.35	-3.25	-2.9%	29.5	2.65	-48.6
O=C(COc1ccc(Cl)cc1C(=O)O)NCc1cccc2ccccc12	-0.2	36	41.8%	0.9	46	31.6
COc1cc(CNc2nc3ccccc3nc2C(=O)O)cc(OC)c1OC	10.3	3.05	-8.75%	5.1	-2.15	-0.4
COc1cc(C)c2cc(C)cc(C)c2n1	3.4	6.05	1.65%	-17.9	3.9	7.85

SMILES	growth inhibition [1] [%]	growth inhibition [2] [%]	growth inhibition [3]	growth inhibition [4] [%]	growth inhibition [5] [%]	growth inhibition [6] [%]
O=P(O)(O)OP(=O)(O)OCC1OC(n2cnc3c(=S)nc[nH]c32)C(O)C1O (stereo not given)	-2.65	3.5	-5%	-9.2	3.55	2.85
Cc1ccc(C(C)C)c(O)c1NC(=S)N/N=C\c1cc(Cl)ccc1O	-4.55	22.8	-13.9%	7.6	-14.2	17.4
CC(=O)n1c2ccccc2c2nc3ccccc3nc21	0.3	10.4	11.9%	-30.9	-19.6	-14.1
O=C(CCn1[nH]c(=O)c(Cl)c(Cl)c1=O)NO	-21.3	-14.1	-9.75%	3.35	-19.1	-13.9
O=C1C2ON3c4ccccc4C(=O)C3(c3ccccc3)C2C(=O)N1c1ccccc1 (stereo not given)	-40.9	-31.3	-63%	-14.3	-37	-49
COc1cccc(C(=O)CCN(C)C)c1	33.4	0.35	-2.8%	12.1	18.1	28.1
O=C(O)c1ccc(Nc2nc3ccccc3nc2-c2cccs2)cc1	2.9	18.6	5.95%	20.7	12.2	-9.7
CCOC(=O)c1nnsc1NC(=O)Nc1ccc(Cl)cc1	-5.05	-21.2	-3.4%	-6.55	-44.9	10.6
Cl[Si]1(Cl)Oc2ccccc2O[Si](Cl)(Cl)Oc2ccccc2O1	16.2	10.6	8.35%	28.6	3.7	10.2
CC(NC(=O)CNC(=O)CNC(=O)OCc1ccccc1)C(=O)OCc1ccccc1 (stereo not given)	4.35	1.4	-3.65%	-3.65	1.45	5.4
COc1ccc(-c2cc(-c3cc(-c4ccc(OC)cc4)on3)no2)cc1	-1.6	-5.75	-26%	-7.45	-35.5	-1.05
CN1CCCC(C(O)c2ccccc2)S1(=O)=O (stereo not given)	17.2	23.4	-1.3%	9.65	29.4	14.3
O=C(NCCCCCCNC(=O)OCOC(=O)NCCCCCCNC(=O)Nc1ccc(SCCO)cc1)Nc1ccc(SCCO)cc1	15.7	12.4	16.3%	21.1	27.2	-36.9
Nc1ccc([N+](=O)[O-])cc1C(=O)O	5.1	0.9	-6.8%	-15.7	3.05	0
CN1C(=O)C(=O)N2c3ccc(Cl)cc3C3(c4ccccc4)N=CC12O3 (stereo not given)	9.3	3.05	6%	5	-8.4	-3.1
c1ccc(CC2CO2)cc1 (stereo not given)	-2.7	-17.8	-1.4%	-15.2	-0.2	-7.9
CC(C)CCCC(C)C1CCC2C3=CCC4CC(=O)CCC4(C)C3CCC21C (stereo not given)	30.9	-10.9	4.65%	4.35	-1.2	4.5
COc1ccc(/C=N/Nc2nc3ccccc3c(=O)n2-c2ccccc2)c(OCc2ccccc2)c1	4.7	5.2	5.5%	-0.1	9	9.85
O=c1[nH]c(=S)c2cncnc2n1C1OC(CO)C(O)C1O (stereo not given)	15.8	11.8	-6.6%	10.2	-28.3	-26.4
CC1=NN(C(=O)Nc2ccccc2)C(=O)C2CCC(=O)N12 (stereo not given)	-6.3	-4.55	-3.55%	3.85	-1	-8.1
